Screening results: PubChem BioAssay, several laboratories
Only some compounds are listed: those with a hit (about 1.6% of all), similar ones and a draw of the others.
eIF4H FP inh: human eIF4H binding inhibitors, primary screen, translation initiation inhibitor project, biochemical, uHTS, fluorescence polarization | Eukaryotic translation initiation factor 4H (Homo sapiens), Q15056 | eIF4H fluorescence polarization binding assay | inhibition, % at 35 µM | 290,000 compounds, 0.94% hits | AID 2012, 2009;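 also: calls also rest on retests at 20 µM and on dose response follow-up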
PABP polyA inh: PABP poly(A) RNA binding inhibitors, primary screen, biochemical, fluorescence polarization, uHTS | 290,000 compounds, 1% hits | inhibition, % at 35 µM | AID 2014, 2009;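 also: calls also rest on retests at 20 µM and on dose response follow-up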
Target sequence (P11940 whole entry, looked up): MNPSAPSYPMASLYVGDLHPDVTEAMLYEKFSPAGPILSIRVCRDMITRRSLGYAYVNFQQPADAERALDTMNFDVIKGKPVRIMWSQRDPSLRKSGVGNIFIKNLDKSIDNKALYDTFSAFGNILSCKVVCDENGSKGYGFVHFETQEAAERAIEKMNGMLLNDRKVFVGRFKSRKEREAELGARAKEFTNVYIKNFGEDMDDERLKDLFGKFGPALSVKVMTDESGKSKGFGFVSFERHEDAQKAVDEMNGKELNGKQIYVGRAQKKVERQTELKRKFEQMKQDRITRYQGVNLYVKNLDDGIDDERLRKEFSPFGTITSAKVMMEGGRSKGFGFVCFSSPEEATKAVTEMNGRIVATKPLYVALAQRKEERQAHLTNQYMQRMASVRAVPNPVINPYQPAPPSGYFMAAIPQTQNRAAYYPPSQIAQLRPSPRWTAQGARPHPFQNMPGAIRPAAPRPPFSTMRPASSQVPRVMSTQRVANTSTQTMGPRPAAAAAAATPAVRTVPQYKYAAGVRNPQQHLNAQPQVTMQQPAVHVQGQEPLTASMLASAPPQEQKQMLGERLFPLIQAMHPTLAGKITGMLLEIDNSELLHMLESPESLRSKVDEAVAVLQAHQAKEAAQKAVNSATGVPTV
PERK inh: block of dimerizer-induced PERK translation repression, primary screen, PERK inhibitor project, CHO PERK-DD cells, SEAP luminescence, HTS. 220,000 compounds, 0.17% hits. Eukaryotic translation initiation factor 2-alpha kinase 3 (Homo sapiens), Q9NZJ5. CHO PERK-DD fusion, SEAP luminescence translation reporter. inhibition, % at 5.6 µM. AID 1416, 2008;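 active = inhibition above the mean inhibition of all tested compounds plus 3 SD, set separately per screening campaign, cut at about 2.9% in these data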;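 also: PERK kinase domain activated by AP20187 dimerizer at 100 nM; 0% = DMSO with dimerizer and 100% = rapamycin at 8.4 µM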
MLLE-PAM2 inh: inhibitors of PABP1 MLLE–PAM2 peptide binding, primary screen, biochemical, fluorescence polarization, FITC-PAM2, GST-MLLE | inhibition, % at 20 µM | 360,000 compounds, 0.36% hits | AID 588489, 2011; in the data active = inhibition above about 35%, passing the limit was not always enough;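 also: plate controls were DMSO wells with GST-MLLE for no effect and wells lacking GST-MLLE protein for full effect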
eIF4E 4G PPI: eIF4E–eIF4G protein interaction inhibitors, primary screen, biochemical, uHTS, TR-FRET, eIF4GI fragment | Eukaryotic translation initiation factor 4E (Mus musculus) + Eukaryotic translation … | TR-FRET eIF4E-eIF4GI(517-606) binding, 2 h | inhibition, % at 21.7 µM | 220,000 compounds, 0.37% hits;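 active = inhibition above about 30%, limit read from the data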;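 also: 0% = full FRET control wells and 100% = background wells lacking eIF4GI fragment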
* marks the source's active call; other numbers are inactive results; ? = inconclusive; · = no result given; + = active, no number; ! = a repeat was not active; [ ] = dose if it differs, or a comment. Unless noted, no rule for the calls is given here.

SMILES | eIF4H FP inh | PABP polyA inh | PERK inh | MLLE-PAM2 inh | eIF4E 4G PPI
CCOC(=O)CNc1c(-c2ccc(O)cc2)nc2ccc(Cl)cn12 | 80* | 30* | 0 | -12 | 6
O=C(c1ccccc1)c1ccccc1N1C(=O)C=CC1=O | -11 | 5 | 1 | 39* | -2
COc1ccc(NC(=O)Cn2nnc(-c3ccccc3NC(=O)C3CC3)n2)cc1 | -9 | 1 | -1 | 2 | 0
COc1cc(CC(=O)N(CC(C)C)C2CCS(=O)(=O)C2)cc(OC)c1OC (stereo not drawn) | · | · | · | 2 | ·
C=C(C)CN(CC)c1nc(N)c(C#N)c(CC#N)c1C#N | 84* | 76* | 0 | 5 | 2
O=C1c2ccccc2-c2onc3c(N4CCN(CCO)CC4)cc(N4CCN(C(=O)c5ccco5)CC4)c1c23 | 83* | 72* | · | -76 | ·
Cc1oc(/N=C/c2ccc(Cl)cc2)c(C#N)c1C | 53* | 68* | 1 | -2 | 3
Cc1ccc(CNC(=O)c2ccc(N3CCc4ccccc43)c([N+](=O)[O-])c2)cc1 | 3 | 2 | 0 | 7 | 55*
Oc1cccc(C(=S)N2CCCCC2)c1 | -6 | -8 | 2 | 38* | 0
COc1cccc(NC(=O)CN(C)C(=O)c2ccc(Cl)c(S(=O)(=O)N3CCCCCC3)c2)c1 | · | · | · | -8 | ·
CCCCCC(=O)N1CC2(CC(c3cccc(NC(=O)[C@@H]4CCC(=O)N4)c3)=NO2)C[C@@H]1C(N)=O (stereo partly drawn) | 5 | 9 | · | 0 | -2
CCc1c(C)sc(NC(=O)c2ccco2)c1C(=O)N1CCOCC1 | 14 | -2 | 0 | 40* | -1
Cc1ccc(CN(CC(=O)NC2CCCC2)C(=O)CSc2nnc(COc3ccccc3)o2)cc1 | 4 | 5 | 2 | 41* | 4
Cc1ccc(OCCSc2nnc(NC(=O)c3ccco3)s2)cc1 | -9 | -10 | 1 | -2 | 2
O=C(CSCC(=O)N1CCCCC1)Nc1nc(-c2ccccc2)c(-c2ccccc2)s1 | 80* | 17* | -1 | -14 | -15
Cc1cccc(-n2nnnc2SCC(=O)c2cc(C)n(Cc3ccco3)c2C)c1 | 58* | 29 | 0 | -93 | -3
CCCNC(=O)C1(C)CCN(C(=O)c2cccc(C#N)c2)C1 (stereo not drawn) | · | · | · | 9 | ·
CCOc1cccc(CN2CCC(Oc3ccc(C(=O)N4CCCC4)cc3)CC2)c1O | · | · | · | -2 | ·
COc1ccc(C(=O)N/N=C(\C)c2ccc3c(c2)C2C=CCC2C(c2ccccc2)N3)cc1 (stereo not drawn) | -4 | -1 | -1 | 11 | 8
CC1(C2CC2)NC(=O)N(CC(=O)N2CCN(S(=O)(=O)c3ccc(F)c(F)c3)CC2)C1=O (stereo not drawn) | · | · | · | -64 | ·
CCN(CC)c1ccc2cc(C(=O)Nc3ccccn3)c(=O)oc2c1 | 122* | 118* | 1 | 16 | -4
COc1ccc(NC(=O)C2(C)CCN2C(=O)C(C)C)cc1F (stereo not drawn) | · | · | · | -7 | ·
CCCCCCCCNc1ncnc2[nH]ncc12 | · | · | · | 5 | ·
COc1cccc(-n2c(=S)sc3c(=O)n(-c4ccccc4OC)c(=S)[nH]c32)c1 | -3 | -1 | 0 | 41* | -6
c1ccc2[nH]c(-c3ccnc4ccccc34)nc2c1 | 2 | 29 | 0 | 13 | 49*![fluorescence artefact?]
SMILES | eIF4H FP inh | PABP polyA inh | PERK inh | MLLE-PAM2 inh | eIF4E 4G PPI
CC(=O)Nc1ccc(C2=NNC(=NCC3CCCO3)SC2)cc1 (stereo not drawn) | -4 | 5 | 1 | -22 | 3
O=C(CN1C(=O)/C(=C2\SC(=S)N(CCS(=O)(=O)O)C2=O)c2ccccc21)Nc1cccc(Br)c1 | 93* | 53* | · | 15 | ·
O=c1[nH][nH]c(-c2ccccc2)c1C=Nc1cccc(Cl)c1 | -3 | -4 | 2.9* | 4 | -1
Oc1ccc(C=Nc2ccccc2-c2nc3ccccc3[nH]2)c(O)c1 | 3 | 8 | 1 | -8 | 3
COc1ccc(/C=C(\NC(=O)c2ccccc2)C(=O)N/N=C/c2ccncc2)cc1 | -1 | 0 | 0 | 10 | 7
CCC(C)C(NS(=O)(=O)c1ccc(C)cc1)C(=O)O (stereo not drawn) | 10 | 6 | 1 | -2 | 3
C/C=C/C(=O)OCC(=O)Nc1ccc(SC(F)F)cc1 | + | 50* | 0 | 29 | 2
CO/N=C(\C(=O)N[C@@H]1C(=O)N2C(C(=O)O)=C(COC(N)=O)CS[C@H]12)c1ccco1 | 5.6* | 118* | 0 | 19 | 4
COC(=O)CCCC1=CC2=CC(=O)C(C)(OC(=O)c3cccs3)C(=O)C2=CN1CCc1ccccn1 (stereo not drawn) | 73 | 46* | · | 26 | -1
Cc1ccc(S(=O)(=O)N2CCN(C(=O)COC(=O)Cc3cccc(C(F)(F)F)c3)CC2)c(C)c1 | · | · | · | 2 | ·
O=c1cc(CSc2nnc(Nc3ccccc3F)s2)nc2sccn12 | -7 | 7 | 0 | -24 | 5
O=C1N=C(N2CCCC2)S/C1=C\c1cn[nH]c1-c1ccccc1 | -9 | 38 | 1 | · | -1
CC1(C)Nc2cccc3cccc(c23)N1 | · | · | · | 19 | ·
Cc1nc2ccccc2c(=O)n1/N=C/c1ccc(O)c(O)c1O | 90* | 87* | · | 26 | ·
COc1cc(/C=C2\S/C(=N/S(=O)(=O)Cc3ccccc3)NC2=O)c([N+](=O)[O-])cc1OC | 1 | 24 | 1 | 23 | -3
Oc1ccc(/C=N/N2CCOCC2)c(O)c1O | 98* | + | 1 | 33 | 3
COc1ccc(NC(=O)NNC(=O)CCc2ccc(O)c(O)c2)cc1OC | 57* | 17 | · | -6 | ·
O=C(Cn1cc2c(n1)CCCC2)NCC1CCCO1 (stereo not drawn) | 5 | 0 | 3.2* | 4 | -4
CC1(OC(=O)CCc2ccccc2)C(=O)C=C2C=C(c3ccsc3)OC=C2C1=O (stereo not drawn) | 70* | 34* | · | · | 9
O=C(c1ccc2nc(-c3ccco3)c(-c3ccco3)nc2c1)N1CCN(c2ccccc2)CC1 | 94* | 53* | 0 | 22 | -19
Nc1nc(=S)c2ncn(C3OC(CO)C(O)C3O)c2[nH]1 (stereo not drawn) | 89* | 53* | 0 | 29 | 17
Cn1nc2c(c1C(=O)N1CCCC(C(=O)c3cc(F)ccc3F)C1)CCCC2 (stereo not drawn) | -2 | 0 | 0 | -6 | 1
O=C(O)CSc1cc(NS(=O)(=O)c2ccc(Cl)cc2)c2ccccc2c1O | -2 | 16 | · | 40* | ·
COC12CC(=O)C(C(C)=O)=C(O)C1(C)c1c(O)c(C)c(O)c(C(C)=O)c1O2 (stereo not drawn) | · | · | · | -92 | ·
Cc1[nH]n(-c2ccccc2)c(=O)c1C(c1cccc([N+](=O)[O-])c1)c1c(C)[nH]n(-c2ccccc2)c1=O | -3 | -12 | 1 | 27 | -2
O=c1[nH]ncc(N/N=C\c2cccs2)c1Cl | + | 71* | 1 | -4 | 4
Nc1nnc(CC(=O)Nc2ccccc2)s1 | 0 | 8 | 3.0* | -23 | 4
